From PubChem
Shown are actives, neighbours in structure and some others; about 0.92% of the full set was active somewhere.
UGM FP inh = blocks M. tuberculosis UGM enzyme; hit rate 0.06% among 320,000; AID 504406; inhibition, % at 10 µM; P9WIQ1; purified UGM, fluorescence polarization probe displacement; in the data active = inhibition above about 10%, passing the limit was not always enough
FadD28 FP inh = blocks FadD28 binding to the bisubstrate probe. hit rate 0.22% among 360,000. AID 588549. fluorescence polarization. inhibition, % at 12.5 µM; in the data active = inhibition above about 8.5%, passing the limit was not always enough
Mtb hypoxia inh = reduces hypoxia-regulated biosensor signal in M. tuberculosis; fluorescence inhibition, % (test concentration not listed); AID 1159583; hit rate 0.1% among 300,000; M. tuberculosis hypoxia-regulated fluorescent reporter, fluorescence; in the data active = fluorescence inhibition mostly above about 23%, no sharp cut-off; inactive = mostly below about 17%
Rv3671c inh = inhibits the M. tuberculosis serine protease Rv3671c; inhibition, % at 5.96 µM; hit rate 0.048% among 320,000; in the data active = inhibition above about 38%;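 note: extracellular domain of Rv3671c used as enzyme; 0% = enzyme with DMSO and 100% = no enzyme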
Target sequence (P9WHR9 whole entry, looked up, the tested form may be a part): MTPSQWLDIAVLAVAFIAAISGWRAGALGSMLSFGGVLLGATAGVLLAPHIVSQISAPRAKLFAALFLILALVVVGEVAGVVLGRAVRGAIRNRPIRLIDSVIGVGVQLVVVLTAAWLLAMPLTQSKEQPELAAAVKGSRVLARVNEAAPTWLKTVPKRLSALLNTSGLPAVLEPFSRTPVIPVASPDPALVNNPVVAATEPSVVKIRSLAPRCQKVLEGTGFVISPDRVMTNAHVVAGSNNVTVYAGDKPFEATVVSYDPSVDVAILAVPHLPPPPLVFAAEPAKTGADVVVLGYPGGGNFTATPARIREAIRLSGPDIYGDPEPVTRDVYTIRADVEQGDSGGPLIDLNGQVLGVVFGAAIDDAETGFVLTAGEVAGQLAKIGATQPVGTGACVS
RecA intein inh = Mtb RecA intein splicing inhibition; cell-free RecA intein splicing, fluorescence; inhibition, % (concentration not given with the values); hit rate 0.75% among 290,000; in the data active = inhibition above about 30%;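 note: 0% = vehicle wells and 100% = reference inhibitor control wells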
* marks the source's active call; other numbers are inactive results; ? = inconclusive; / = no result given.

SMILES	UGM FP inh	FadD28 FP inh	Mtb hypoxia inh	Rv3671c inh	RecA intein inh
CC(NC(=O)c1ccc(F)cc1)c1ccccc1 (stereo not given)	3	-1	56*	-4	-2
COc1ccc(Br)cc1[C@H]1[C@@H]2C=CCC[C@@]2(C)C(=O)N1Cc1ccccc1	1	-3	/	-2	32*
COC(=O)C(Cc1ccccc1)N(Cc1ccccc1)S(=O)(=O)N(Cc1ccccc1)C(Cc1ccccc1)C(=O)OC (stereo not given)	/	/	7	/	/
COc1ccc(N2C(=O)NC(=O)/C(=C/c3cccc(OC(=O)c4cccs4)c3)C2=O)cc1Cl	2	/	6	-9	10
C[C@H](CO)N1C[C@H](C)[C@@H](CN(C)S(=O)(=O)c2cccs2)Oc2ccc(NC(=O)Nc3ccc(C(F)(F)F)cc3)cc2C1=O	0	27*	-1	-239	/
Cc1c(C(=O)NCCSCc2ccc(Cl)cc2Cl)cccc1[N+](=O)[O-]	-2	-4	/	-4	4
CCN(CC)CCNc1nc(-c2ccco2)c2c(c1C#N)CC(C)(C)OC2	0	-4	18	-8	-4
O=C(NC(Cc1ccccc1)C(=O)O)C(=Cc1ccc(F)cc1)NC(=O)c1ccccc1 (stereo not given)	/	/	8	/	/
Cc1ccc(-c2csc(NS(=O)(=O)c3cccc(F)c3)n2)o1	0	16*	8	7	/
CCS(=O)(=O)CCSc1nc2ccccc2s1	0	-4	16	-6	-2
COC(=O)NN=Cc1cn(Cc2c(Cl)cccc2Cl)c2ccccc12	/	/	-5	/	/
CC1CN(C(C)CO)C(=O)c2cccc(NC(=O)C3CCCCC3)c2OC1CN(C)Cc1ccncc1 (stereo not given)	/	/	16	/	/
Cc1cc(O)c(C=O)c2c1C(=O)Oc1c(CO)c(O)c3c(c1O2)C(O)OC3=O (stereo not given)	4	18*	/	57*	/
COC(=O)C1=C(c2c(C)noc2C)CC2CCC1N2C(=O)NCc1ccc2c(c1)OCO2 (stereo not given)	/	/	8	/	/
O=C(O)CC(C(=O)O)N1C(=O)/C(=C/c2ccc(-c3nc4ccccc4s3)o2)SC1=S (stereo not given)	0	29*	19	11	-12
CN(C)CCOc1ccc(-c2c(-c3ccsc3)sc3ccccc23)cc1	0	-9	/	6	/
COc1ccc(-c2nnc(SCc3nc4ccccc4s3)n2C(C)C)cc1	1	-3	45*	7	4
CCCN(CC(=O)Nc1ccccc1C)C(=O)CCl	-3	?	35*	1	/
Cc1cc(C(=O)NN=Cc2c(C)[nH]c3ccccc23)n[nH]1	/	/	5	/	/
O=C(OCCCOC(=O)c1ccc([N+](=O)[O-])o1)c1ccc([N+](=O)[O-])o1	-2	-3	71*	-16	-4
CN(Cc1ccc(Cl)cc1)C(=O)CCl	-2	-1	/	-8	63*
COc1cc(C(=O)NCC(=O)NN=Cc2cccc(OC(=O)c3ccco3)c2)cc(OC)c1OC	/	/	5	/	/
CCCOc1ccc(C2C(C#N)=C(N)Oc3nc[nH]c(=O)c32)cc1OC (stereo not given)	3	0	2	0	0
O=C(Nc1cccc(Oc2ccc(C(=O)O)c(C(=O)O)c2)c1)c1ccc(-c2ccccc2)cc1	2	29*	12	-11	11
CCC1(CC)C(=O)C2=C3C(CC(C(=O)OC)=CC(C(=O)OC)C31)C1C(=O)NC(=O)C1C2C (stereo not given)	/	/	20	/	/
SMILES	UGM FP inh	FadD28 FP inh	Mtb hypoxia inh	Rv3671c inh	RecA intein inh
CC(C)c1[nH]nc2c1C(c1cccnc1)C(C#N)=C(N)O2 (stereo not given)	3	-2	8	-8	43*
O=C(c1nnsc1S(=O)c1ccc(Cl)cc1)N1CCOCC1 (stereo not given)	/	-4	/	/	26
CCOc1cc(C=NO)ccc1OCc1ccc([N+](=O)[O-])cc1	/	/	-6	/	/
Cc1ccc(C(C)C)c(OCC(=O)NN=Cc2cccn2C)c1	/	/	3	/	/
CCOC(=O)c1ccc(NC(=S)N(CCN(C)C)Cc2cccs2)cc1	3	10*	11	-9	-1
N#CC1(NC(=O)COC(=O)C2=COCCO2)CCCCC1	-2	18*	/	-6	/
C/C(CC(=O)NCc1ccco1)=N\NC(=O)c1ccc([N+](=O)[O-])cc1Cl	0	-1	/	-1	69*
O=C(O)CC1NC(=S)N(c2ccccc2)C1=O (stereo not given)	-1	-2	-5	2	0
CCCCn1c(N)c(N(CCOC)C(=O)c2oc3ccc(Br)cc3c2C)c(=O)[nH]c1=O	/	-3	26*	/	/
Cc1ccc(C)c(N2CCN(C(c3ccncc3)c3nnnn3Cc3ccccc3)CC2)c1 (stereo not given)	1	-3	17	-4	10
OCC#CCSc1nnc(-c2ccccc2Br)o1	4	0	41*	9	3
CCCCOc1ccc(C=CC(=O)NC2=Nc3ccccc3NC(C)=C2C(=O)OCC)cc1OC	/	/	-5	/	/
